Source: PubChem BioAssay (National Center for Advancing Translational Sciences (NCATS))
Shiga inhibitor = A qHTS for Small Molecule Inhibitors of Shiga Toxin; 290,000 compounds, 9.2% hits; inhibition, % at 38.7 µM; Vero cells, Shiga toxin protein synthesis inhibition reporter; in the data active = inhibition mostly above about 28%, no sharp cut-off; inactive = mostly below about 43%; also: 0% is about no effect
AMA1 RON2 block = qHTS for Inhibitors of AMA1-RON; Towards Development of Antimalarial Drug Lead: Primary Screen | Plasmodium falciparum AMA1 (3D7) - RON2 peptide interaction | AlphaScreen AMA1-biotinylated RON2 peptide binding | Potency, µM (titrated, usually from 58.2 µM), for the others: top-dose activity change, negative = inhibition, most hits filed as inhibitors | 360,000 compounds, 0.2% hits | AID 720542, 2013;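 also: potency is read from the fitted curve at half-maximal effect; 0% = vehicle wells and -100% = peptide control; nearly all actives have a fitted effect of over 45% in size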
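AMA1 (3D7) with his tag at 25 nM final met compounds first, then biotinylated RON2 peptide at 25 nM; detection used donor plus acceptor beads, 10 µg/mL apiece, read by AlphaScreen after 30 min at room temperature.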
Pf growth 96h = Primary qHTS for delayed death inhibitors of the malarial parasite plastid, 96 hour incubation. P. falciparum luciferase reporter growth, 96 h. Potency, µM (doses to about 28.7 µM), inactives show at the highest dose activity change, negative = inhibition, hits mostly inhibitors. 320,000 compounds, 6.9% hits; also: potency is read from the fitted curve at half-maximal effect; % is scaled to controls: 0 for no effect and ±100 for the full control effect
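Cell-based qHTS: luciferase-tagged P. falciparum in erythrocytes (2% hematocrit, 0.05% parasitemia final) incubated with compounds for 96 hours, 37 C, 5% CO2; luciferase detection reagent then added and luminescence measured.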
SARS PLpro yeast = qHTS of Yeast-based Assay for SARS-CoV PLP | 330,000 compounds, 0.19% hits | S. cerevisiae expressing SARS-CoV PLpro, growth rescue | AID 485353, 2010 | Potency, µM (series often up to 32.9 µM), for the others: at the top dose activity, positive = growth rescue, usual class: activators; calls by dose curve; also: potency is read from the fitted curve at half-maximal effect; 0% is about no effect; nearly all actives have a fitted effect of over 55% in size
Pf growth 48h = Primary qHTS for delayed death inhibitors of the malarial parasite plastid, 48 hour incubation. AID 504832, 2011. 310,000 compounds, 5.9% hits. P. falciparum luciferase growth in erythrocytes, 48 h. Potency, µM (titrated, usually from 28.7 µM), inactives show at the highest dose activity change, negative = inhibition, most hits filed as inhibitors; also: potency is read from the fitted curve at half-maximal effect; % is scaled to controls: 0 for no effect and ±100 for the full control effect
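Growth was read as firefly luciferase luminescence after a 48 h, 37 C, 5% CO2 exposure of compounds to reporter-bearing P. falciparum cultures (0.1% parasitemia, 2% hematocrit final) in Albumax-supplemented RPMI 1640.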
Cycloheximide cs = Cycloheximide Counterscreen for Small Molecule Inhibitors of Shiga Toxin | cell reporter, cycloheximide protein synthesis inhibition counterscreen | 300,000 compounds, 12% hits | max response, % | AID 2314, 2010; in the data active = max response mostly above about 13%, no sharp cut-off; inactive = mostly below about 14%; also: read at 38.3 µM for the half of the compounds with a filed dose; 0% is about no effect
The depositor's hits bear a star; [ ] = another dose, or the depositor's remark. Most compounds without a hit are left out; they make up all but 19% or so of the library. Unless noted, calls follow the shape of the dose curve; as a rule, active = well fitted curve in the direction sought with a large enough effect; inconclusive = small, poorly fitted or top-dose-only effect, or another doubt; inactive = no such curve, though single readings can be large; an effect the other way counts as inactive or inconclusive.

`CC(C)N(CCn1c(SCC(=O)Nc2cccnc2Cl)nc2ccccc2c1=O)C(C)C` gave AMA1 RON2 block -1%, Pf growth 96h 5.9µM*, SARS PLpro yeast 0% and Pf growth 48h inconclusive.
Screening CC[C@@]12C(=O)N(c3cccc(Br)c3)C(=O)N1[C@H](c1ccc(OC)cc1)[C@@H]1C(=O)N(C(C)(C)C)C(=O)[C@@H]12 returned AMA1 RON2 block -1%, Pf growth 96h inconclusive, SARS PLpro yeast 3% and Pf growth 48h inconclusive.
Screening Fc1ccc(NC(=S)N2CCCN(c3ccc(C(F)(F)F)cn3)CC2)c(F)c1 returned Shiga inhibitor 2, AMA1 RON2 block -6%, Pf growth 96h inconclusive, SARS PLpro yeast -3%, Pf growth 48h 10µM* and Cycloheximide cs -3.
Cn1c(=O)n(Cc2ccc(Cl)cc2)c(=O)c2c1nc1n2CCN1Cc1ccco1 was read as Shiga inhibitor -8, AMA1 RON2 block 4%, Pf growth 96h 13µM*, SARS PLpro yeast 7%, Pf growth 48h inconclusive and Cycloheximide cs 14.
C/C(=N\Nc1ccc(F)cc1F)c1ccccc1O was read as Shiga inhibitor 79*, AMA1 RON2 block 0%, Pf growth 96h 15%, SARS PLpro yeast -5%, Pf growth 48h 26% and Cycloheximide cs 28*.
Screening CCN(CC)S(=O)(=O)c1cc(NC(=O)CCNC(=O)c2ccco2)ccc1C returned Shiga inhibitor -4, AMA1 RON2 block 0%, Pf growth 96h 6.6µM*, SARS PLpro yeast inconclusive, Pf growth 48h 9.3µM* and Cycloheximide cs 1.
Screening CNC(=S)NNC(=O)c1cccs1 returned Shiga inhibitor 22, AMA1 RON2 block 40%, Pf growth 96h 11%, SARS PLpro yeast 1%, Pf growth 48h 14% and Cycloheximide cs -2.
Cc1cccc2cc3c(nc12)SC(=NCC1CCCO1)N(Cc1ccco1)C3 (stereo not given) was read as Shiga inhibitor 41, AMA1 RON2 block -4%, Pf growth 96h -6%, SARS PLpro yeast -14%, Pf growth 48h 4.1µM* and Cycloheximide cs 20*.
`CSc1ccc(C2C(C(=O)c3ccco3)=C(O)C(=O)N2c2nnc(SC)s2)cc1` (stereo not given) gave Shiga inhibitor 75*, AMA1 RON2 block 51%, Pf growth 96h 77%, SARS PLpro yeast -1%, Pf growth 48h 65% and Cycloheximide cs 36*.
`O=C1NN(c2ccccc2)C(=O)C1=Cc1ccccc1O` gave AMA1 RON2 block 5%.
For CC(=O)c1ccc2noc(-c3ccc(Cl)cc3)c2c1 the results were Shiga inhibitor 15, AMA1 RON2 block -13%, Pf growth 96h -2%, SARS PLpro yeast -2%, Pf growth 48h -7% and Cycloheximide cs -3.
For COc1ccc(NC(=O)C2(C)CCCN2C(=O)C(C)C)cc1OC (stereo not given) the results were AMA1 RON2 block 10%.
Screening Cc1cccc2cc(/C=C/C(=O)c3ccco3)c(Cl)nc12 returned Shiga inhibitor 16, AMA1 RON2 block -14%, Pf growth 96h 31%, SARS PLpro yeast 2%, Pf growth 48h inconclusive and Cycloheximide cs 12*.
Screening NC(=O)C1CCN(c2nc(-c3ccccc3-c3ccccc3)cs2)CC1 returned Pf growth 96h inconclusive, SARS PLpro yeast 9% and Pf growth 48h inconclusive.
For Cc1ccc(C2CC(=O)C=C(Nc3ccc(Cl)cc3)C2)cc1 (stereo not given) the results were Shiga inhibitor -15, AMA1 RON2 block -2%, Pf growth 96h 32%, SARS PLpro yeast 2%, Pf growth 48h 15µM* and Cycloheximide cs -2.
For CCN(CC(=O)Nc1c(C(=O)OC)[nH]c2ccc(Cl)cc12)c1ccc2c(c1)OCO2 the results were Shiga inhibitor -15, AMA1 RON2 block -9%, Pf growth 96h inconclusive, SARS PLpro yeast -8%, Pf growth 48h 13µM* and Cycloheximide cs -6.
For Cc1ccc(C(C(=O)NC2CCCCC2)N(CCCN2CCOCC2)C(=O)c2snc(C(N)=O)c2N)cc1 (stereo not given) the results were Shiga inhibitor -14, AMA1 RON2 block -9%, Pf growth 96h inconclusive, SARS PLpro yeast 0%, Pf growth 48h -8% and Cycloheximide cs 2.
For CC(CC(=O)O)Nc1ccccc1O (stereo not given) the results were Shiga inhibitor 7, AMA1 RON2 block 31%, Pf growth 96h -1%, SARS PLpro yeast -1%, Pf growth 48h 7% and Cycloheximide cs -6.
Cc1ccc(S(=O)(=O)CCc2nc3ccccc3s2)cc1C was read as Shiga inhibitor 25, AMA1 RON2 block 3%, Pf growth 96h -23%, SARS PLpro yeast -4% and Cycloheximide cs 13*.
For O=C(COc1ccc([N+](=O)[O-])cc1)Nc1ccc2c(c1)OCO2 the results were Shiga inhibitor 22, AMA1 RON2 block -11%, Pf growth 96h -1%, SARS PLpro yeast 1%, Pf growth 48h 18% and Cycloheximide cs 11.
For COc1ccc(C(=O)Nc2cccc(C(C)=O)c2)cc1OC the results were Shiga inhibitor 45, AMA1 RON2 block 9%, Pf growth 96h 33%, SARS PLpro yeast -1%, Pf growth 48h 68% and Cycloheximide cs 30*.
Screening COC(=O)c1cc(OC)c(OC)cc1NC(=O)c1cc(C(C)(C)C)oc1C returned Shiga inhibitor 0, AMA1 RON2 block -1%, Pf growth 96h inconclusive, SARS PLpro yeast -1%, Pf growth 48h 2.9µM* and Cycloheximide cs 1.
`O=S(=O)(NCCc1ccc(Cl)cc1)c1cccc2cccnc12` gave Shiga inhibitor 2, AMA1 RON2 block 10%, Pf growth 96h 9.3µM*, SARS PLpro yeast -2%, Pf growth 48h -6% and Cycloheximide cs -2.
Screening c1ccc2nc(-c3nc4ccccc4o3)ccc2c1 returned Shiga inhibitor 10, AMA1 RON2 block 18%, SARS PLpro yeast -23%, Pf growth 48h -4% and Cycloheximide cs 6.
For O=C(Nc1ccccc1C(=O)NCc1cccnc1)c1ccc(Cl)cc1Cl the results were Shiga inhibitor 11, AMA1 RON2 block 35%, Pf growth 96h -10%, SARS PLpro yeast 6%, Pf growth 48h inconclusive and Cycloheximide cs 1.
For O=C1CC(N2CCN(C/C=C/c3ccccc3)CC2)C(=O)N1Cc1ccc(N2CCCC2=O)cc1 (stereo not given) the results were Shiga inhibitor -8, AMA1 RON2 block -12%, Pf growth 96h inconclusive, SARS PLpro yeast -7%, Pf growth 48h inconclusive and Cycloheximide cs -3.
CCCCCn1c(N(C)Cc2ccccc2)nc2c1c(=O)[nH]c(=O)n2C was read as Shiga inhibitor -9, AMA1 RON2 block -13%, Pf growth 96h inconclusive, SARS PLpro yeast -2%, Pf growth 48h inconclusive and Cycloheximide cs -1.
